KB-3-1 cytotox: kills parental KB-3-1 adenocarcinoma cells. actives 1.4% (n = 400,000). Potency, µM (titrated, usually from 46.1 µM), hits mostly cytotoxic. KB-3-1 viability, CellTiter-Glo ATP luminescence, 72 h. AID 1347075; further: nearly all actives have a fitted effect of over 60% in size
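72 h, 37 °C compound treatment of KB-3-1 parental cells; CellTiter-Glo added, 10 min, luminescence read. Data corrected against DMSO-only plates and normalized before curve fitting.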
HT1080 IDH1KD tx: HT-1080 IDH1 knockdown cell toxicity (counter line). actives 2% (n = 360,000). HT-1080 IDH1 knockdown viability, ATP luminescence, 48 h. Potency, µM (series often up to 46.1 µM), hits mostly cytotoxic
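IDH1KD HT-1080 cells, 750/well, RPMI + 5% FBS; compound pinned after 2 h settling; 48 h, 37 °C; CellTiter-Glo luminescence; % activity normalised to DMSO and no-cell wells; curves fitted, classed by r2 and efficacy.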
SW480 rereplic: induces DNA re-replication in SW480 colon adenocarcinoma cells; actives 1.8% (n = 340,000); Potency, µM (titrated, usually from 46.1 µM), actives largely listed as activators; SW480 DNA re-replication, Hoechst DNA content imaging, 48 h; further: nearly all actives have a fitted effect of over 55% in size
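Treated cells incubate 48 hr (37 C, 5% CO2), are stained 40 min with Hoechst, and nuclear fluorescence is enumerated; a rise in nuclei with high DNA signal marks re-replication.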
HT1080NT lethal: kills 2HG-producing HT-1080-NT fibrosarcoma cells | Potency, µM (doses to about 46.1 µM), hits mostly cytotoxic | HT-1080-NT fibrosarcoma viability, CellTiter-Glo ATP luminescence, 48 h | actives 1.6% (n = 360,000);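 further: NT is the 2HG producing partner of a matched IDH1 knockdown line; nearly all actives have a fitted effect of over 55% in size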
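750 cells/well, RPMI + 5% FBS; 2 h settle, compound pin-transfer, 48 h at 37 degrees C. CellTiter-Glo 10 min RT, luminescence. Normalized to DMSO and media-only wells.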
KB-V1 cytotox: KB-V1 MDR subline cytotoxicity. Potency, µM (top dose mostly 46.1 µM), hits mostly cytotoxic. actives 3.4% (n = 400,000). KB-V1 MDR cells viability, CellTiter-Glo, 72 h; further: nearly all actives have a fitted effect of over 60% in size
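Cytotoxicity toward P-gp-expressing KB-V1 cells was determined as loss of CellTiter-Glo luminescence after 72 h at 37 degrees C. Compounds were tested in quantitative HTS format across a concentration range, with curves fitted to normalized data.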
MCF10A rereplic: inducers of DNA re-replication in MCF 10A breast cells; Potency, µM (titrated, usually from 46.1 µM), actives largely listed as activators; MCF 10A DNA re-replication, Hoechst nuclear intensity, 48 h; actives 2.9% (n = 350,000); further: nearly all actives have a fitted effect of over 50% in size
Numbers stand for hits; [ ] = remark or other dose. A selection: hits, their analogues and other compounds. The true share with any hit is near 7.9%. The call rests on the fitted dose curve; in most records, active means well fitted curve in the direction sought with a large enough effect; inconclusive means small, poorly fitted or top-dose-only effect, or another doubt; inactive means no such curve, though single readings can be large; an effect the other way counts as inactive or inconclusive.

How did Cc1cccc(NC(=S)N(CCN(C)C)Cc2cc3cc(C)ccc3[nH]c2=O)c1 do in these assays?
KB-3-1 cytotox: inactive; HT1080 IDH1KD tx: inconclusive; SW480 rereplic: inactive; HT1080NT lethal: 16µM; KB-V1 cytotox: inconclusive; MCF10A rereplic: inconclusive

How did CCCc1ccc(S(=O)(=O)NCCc2ccncc2)cc1 do in these assays?
KB-3-1 cytotox: inactive; HT1080 IDH1KD tx: inactive; SW480 rereplic: inactive; HT1080NT lethal: inactive; KB-V1 cytotox: inactive; MCF10A rereplic: inactive

Results for Cc1ccc(Nc2c(-c3cccnc3)nc3ccc(Cl)cn23)cc1 ?
KB-3-1 cytotox: inactive; KB-V1 cytotox: inactive

How did CCC(=O)Nc1cc2[nH]c(=O)cc(C)c2cc1C do in these assays?
KB-3-1 cytotox: inactive; HT1080 IDH1KD tx: inactive; SW480 rereplic: inactive; HT1080NT lethal: inactive; KB-V1 cytotox: inactive; MCF10A rereplic: 0.651µM

What do the screens show for `COc1cccc(COC(=O)c2ccc(S(=O)(=O)N3CCC(C)CC3)cc2)c1OC`?
KB-3-1 cytotox: inactive; HT1080 IDH1KD tx: inactive; SW480 rereplic: inactive; HT1080NT lethal: inactive; KB-V1 cytotox: inactive; MCF10A rereplic: inconclusive

Results for CC(=O)[C@@H]1[C@@H](C(=O)c2ccccc2)[C@]2(C(=O)Nc3ccccc32)[C@H]2C=Cc3cc(F)ccc3N12 ?
KB-3-1 cytotox: inconclusive; HT1080 IDH1KD tx: inactive; SW480 rereplic: inconclusive; HT1080NT lethal: inactive; KB-V1 cytotox: inconclusive; MCF10A rereplic: 21µM

Results for Cc1nc2c(c(=O)c3ccccc3n2C)c(=O)n1C1CCCCCC1 ?
KB-3-1 cytotox: inactive; HT1080 IDH1KD tx: inactive; SW480 rereplic: inactive; HT1080NT lethal: inactive; KB-V1 cytotox: inactive; MCF10A rereplic: inactive

How did Cc1ccc(NC(=O)c2ccc3snnc3c2)cc1Cl do in these assays?
KB-3-1 cytotox: inactive; KB-V1 cytotox: inactive

Results for Cc1ccc(C#N)c(SCc2cc3c(cc2Cl)OCO3)n1 ?
KB-3-1 cytotox: inactive; HT1080 IDH1KD tx: inactive; SW480 rereplic: inactive; HT1080NT lethal: inactive; KB-V1 cytotox: inactive; MCF10A rereplic: inactive

What do the screens show for `COc1ccc2c(c1)c(=O)c(C(=O)c1ccc(Cl)cc1)cn2CC(=O)Nc1ccc2c(c1)OCO2`?
KB-3-1 cytotox: inactive; KB-V1 cytotox: inactive

What do the screens show for `CCc1ccccc1NC(=O)c1sc2nc(C)cc(C)c2c1N`?
KB-3-1 cytotox: inactive; HT1080 IDH1KD tx: inactive; SW480 rereplic: inconclusive; HT1080NT lethal: inactive; KB-V1 cytotox: inconclusive; MCF10A rereplic: inconclusive

What do the screens show for `Nc1nc(=S)[nH]c2c1C1(CCCCC1)Cc1ccccc1-2`?
KB-3-1 cytotox: inconclusive; HT1080 IDH1KD tx: inactive; SW480 rereplic: inactive; HT1080NT lethal: inactive; KB-V1 cytotox: 23µM; MCF10A rereplic: inactive

What do the screens show for `Cc1[nH]c2ccc(Br)cc2c1CCNC(=O)c1cc2ccccc2oc1=O`?
KB-3-1 cytotox: inactive; KB-V1 cytotox: inactive

What do the screens show for `CCn1c(SCC(=O)Nc2ccc(OC)c(OC)c2)nnc1-c1cnccn1`?
KB-3-1 cytotox: inactive; HT1080 IDH1KD tx: inactive; SW480 rereplic: inactive; HT1080NT lethal: inactive; KB-V1 cytotox: inactive; MCF10A rereplic: inactive

What do the screens show for `COc1cc(/C=C/CN2CCC(C(=O)NC(c3ccc(F)cc3)c3ccc4ccccc4n3)CC2)ccc1OC(C)=O` (centres undefined)?
KB-3-1 cytotox: inconclusive; HT1080 IDH1KD tx: inconclusive; HT1080NT lethal: 16µM; KB-V1 cytotox: inactive

How did O=C(Nc1ccc(-c2noc(CCc3ccccc3)n2)cc1)c1cccnc1 do in these assays?
KB-3-1 cytotox: inconclusive; HT1080 IDH1KD tx: inconclusive; SW480 rereplic: inactive; HT1080NT lethal: inconclusive; KB-V1 cytotox: 16µM; MCF10A rereplic: 16µM

What do the screens show for `C=CCn1c(SCc2nc3ccccc3[nH]2)nnc1-c1ccccn1`?
KB-3-1 cytotox: inactive; HT1080 IDH1KD tx: inactive; SW480 rereplic: inactive; HT1080NT lethal: inactive; KB-V1 cytotox: inactive; MCF10A rereplic: inactive

How did CC(C)c1ccc2[nH]c(O)c(N=NC(=S)NCCc3ccccc3)c2c1 do in these assays?
KB-3-1 cytotox: inconclusive; HT1080 IDH1KD tx: inconclusive; SW480 rereplic: inactive; HT1080NT lethal: inconclusive; KB-V1 cytotox: inactive; MCF10A rereplic: inconclusive

How did O=C1OCCN1C(=O)[C@H]1[C@H](c2ccc([N+](=O)[O-])cc2)C(c2cccc(Cl)c2)=NN1c1ccc(Br)cc1 do in these assays?
KB-3-1 cytotox: inactive; HT1080 IDH1KD tx: inactive; SW480 rereplic: inactive; HT1080NT lethal: inactive; KB-V1 cytotox: inactive; MCF10A rereplic: inactive

What do the screens show for `CCOc1ccc2nc(-c3ccccc3)[nH]c2c1`?
KB-3-1 cytotox: inconclusive; HT1080 IDH1KD tx: 9.2µM; SW480 rereplic: 18µM; HT1080NT lethal: 8.2µM; KB-V1 cytotox: inactive; MCF10A rereplic: 5.2µM

Results for CCC(c1nnnn1CCc1ccccc1)N(Cc1ccco1)Cc1cc2cccc(C)c2[nH]c1=O (centres undefined) ?
KB-3-1 cytotox: inconclusive; HT1080 IDH1KD tx: inactive; SW480 rereplic: inactive; HT1080NT lethal: inactive; KB-V1 cytotox: 7.3µM; MCF10A rereplic: inconclusive

Results for CCOC(=O)c1cc2c(=O)n3ccccc3nc2n(C(C)C)c1=NC(=O)c1ccco1 ?
KB-3-1 cytotox: inactive; HT1080 IDH1KD tx: inactive; SW480 rereplic: 7.3µM; HT1080NT lethal: inactive; KB-V1 cytotox: inconclusive; MCF10A rereplic: 7.3µM

How did CCOC(=O)C(C)Sc1nnc2c3ccccc3n(C)c2n1 (centres undefined) do in these assays?
KB-3-1 cytotox: inactive; HT1080 IDH1KD tx: inactive; SW480 rereplic: inactive; HT1080NT lethal: inactive; KB-V1 cytotox: inactive; MCF10A rereplic: 1.84µM

How did Cc1ccc(-c2[nH]ncc2C(=O)c2ccc(Br)cc2)c(O)c1 do in these assays?
KB-3-1 cytotox: inactive; HT1080 IDH1KD tx: inconclusive; SW480 rereplic: inactive; HT1080NT lethal: inconclusive; KB-V1 cytotox: inactive; MCF10A rereplic: inactive

Results for COc1cc(C(=O)N2c3ccccc3CC2C)cc(OC)c1OC (centres undefined) ?
KB-3-1 cytotox: inconclusive; HT1080 IDH1KD tx: inactive[9.24 µM]; SW480 rereplic: inactive; HT1080NT lethal: inactive; KB-V1 cytotox: 18µM; MCF10A rereplic: inactive

How did Cc1ccc2c(=O)c(C(=O)c3ccc(F)cc3)cn(CC(=O)Nc3ccc4c(c3)OCCO4)c2n1 do in these assays?
KB-3-1 cytotox: inactive; KB-V1 cytotox: inactive

What do the screens show for `Cc1cccn2c(=O)c3cc(C(=O)NCCN4CCOCC4)c(=N)n(CCN4CCOCC4)c3nc12`?
KB-3-1 cytotox: inactive; HT1080 IDH1KD tx: inactive; SW480 rereplic: 25.9µM; HT1080NT lethal: inactive; KB-V1 cytotox: inconclusive; MCF10A rereplic: 11.6µM

Results for COc1ccccc1-n1c(SCC(=O)Nc2ccc3c(c2)OCO3)nc2c(c1=O)SCC2 ?
KB-3-1 cytotox: inactive; HT1080 IDH1KD tx: inactive; SW480 rereplic: inactive; HT1080NT lethal: inactive; KB-V1 cytotox: 7.31µM; MCF10A rereplic: inactive
